Structures are written as SMILES. Compounds without any hit were thinned out: in the full panel of roughly 83,000, 20% have a hit.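 96-well plates, one dose, 48 hours. Percent growth reported; active if below 10.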 Active and inactive are the calls of the source.

The test system of this test is HL-60(TB) leukemia. Put plainly: NCI-60 one-dose screen, 48 h (100 = growth as untreated, 0 = no growth, -100 = all killed). As to conditions: 10 µM unless noted.
Consider `COC(=O)c1nc(-c2ccccc2)oc1S(=O)(=O)Cc1ccccc1`, for which the growth was 16.8% (inactive).

Consider `Cc1ccc(S(=O)(=O)OC2COCOC2C(OS(=O)(=O)c2ccc(C)cc2)C2OCOCC2OS(=O)(=O)c2ccc(C)cc2)cc1` (centres undefined), for which the growth was 106% (inactive).

Take `O=C(Nc1cccc2ccccc12)c1cc2ccccc2cc1O`: the growth is 9.13% (active).

Regarding `O=C(NCCNc1nccc(-c2c(-c3cccc(O)c3)nc3sccn23)n1)Nc1cccc(C(F)(F)F)c1`, the growth was 36.4% (inactive).

In the case of `CN=S(=O)(OCCCCCOS(=O)(=NC)c1ccc(C)cc1)c1ccc(C)cc1` (centres undefined), the growth was 70.7% (inactive).

`COc1ccc(/C=C(\C#N)n2nnc3cc(Cl)ccc32)cc1`: the growth was -6.14% (active).

`CC(C)(C#N)Nc1ccccc1`: the growth was 105% (inactive).

As for `O=C1/C(=C/c2ccccc2O)C(=S)SN1Cc1ccco1`, the growth is 92% (inactive).

Consider `CC(=O)O[C@]1(C(C)=O)CCC2C3C[C@H](C)C4=CC(=O)CC[C@]4(C)C3CC[C@@]21C` (some centres undefined), for which the growth is 87.4% (inactive).

In the case of `COC(=O)c1ccc2[nH]c(O)c(C(=Nc3ccc(N(C)C(=O)CN4CCN(C)CC4)cc3)c3ccccc3)c2c1`, the growth was -14.4% (active).

As for `Cc1cccc2nc3ccccc3c(Nc3ccc(NS(C)(=O)=O)cc3)c12`, the growth is 1.14% (active).

On to `COc1cc(C=Nc2oc(-c3ccccc3)c(-c3ccccc3)c2C#N)cc(CN2CCCC2)c1O`, for which the growth was 102% (inactive).

For the compound `Cc1ccc(-c2csc(N)n2)cc1`, the growth is 112% (inactive).

For `Cc1ccc(C(=O)c2ccc(CC(=O)N/N=C/c3ccccc3O)n2C)cc1`, the growth is 87% (inactive).

As for `COc1ccc(OC)c(Nc2nnc(-c3cc(OC)c(OC)c(OC)c3)o2)c1`, the growth is 95.5% (inactive).

With `O=S(Cc1ccccc1)/C(=C/NC(=S)Nc1ccccc1)c1ccccc1` (centres undefined), the growth was 106% (inactive).

`CCOP(=O)(OCC)/C(=C\N1C(=O)CC(=O)NC1=S)C(=O)OC`: the growth was 103% (inactive).

For the compound `CC(=O)Oc1cc2cnc3c4cc(OC(C)=O)c(OC(C)=O)cc4ccc3c2cc1OC(C)=O`, the growth is -2.79% (active).

Turning to `O=C(Cc1ccc(F)c(Cl)c1)Nc1cc(C2(C(F)(F)F)CC2)nn1Cc1ccccc1`, the growth was 100% (inactive).

Turning to `CN(C)c1ccc(/C=C/C(=O)c2ccc(Nc3nc(Nc4ccc(F)cc4)nc(Nc4ccc(Cl)cc4)n3)cc2)cc1`, the growth is -70.5% (active).

For `O=C1/C(=C/c2ccc(Cl)cc2)SC(=Nc2ccc(Cl)cc2)N1Cc1nc2ccccc2[nH]1`, the growth is 95.8% (inactive).

As for `Clc1ccc(-c2c3ccc(=[N+]4CCCCC4)cc-3oc3cc(N4CCCCC4)ccc23)cc1`, the growth is -42.3% (active).

Consider `CC(C)(C)n1cc(-c2ccnc(NCCNS(=O)(=O)c3ccc(O)cc3)c2)c(-c2cccc(O)c2)n1`, for which the growth is 101% (inactive).

Consider `COc1ccc(/C=C2\CCCC3=C2NC(C)=NC3c2ccc(OC)c(OC)c2)cc1OC` (centres undefined), for which the growth is -6.62% (active).

For `Clc1ccc([I+]c2ccc(Cl)cc2Cl)c(Cl)c1`, the growth is -38.3% (active).

Take `COc1ccc(-c2cc(-c3ccccc3)nc(N3CCN(CCNc4ccnc5cc(Cl)ccc45)CC3)n2)cc1`: the growth was -39.8% (active).

As to `O=C(Cc1ccccc1)NNc1nc(Cl)nc(N2CCN(C(c3ccccc3)c3ccccc3)CC2)n1`, the growth is 58.2% (inactive).

`COc1cc(/C=C2\C(=O)N(CCCCn3c4ccccc4c(=O)c4ccccc43)c3ccccc32)cc(OC)c1O`: the growth is 53.5% (inactive).

On to `CCCCCO/N=C\c1c2c(O)c3c(O)c(C)c4c(c3c1O)C(=O)C(C)(O/C=C\C(OC)C(C)C(OC(C)=O)C(C)C(O)C(C)C(O)C(C)/C=C\C=C(\C)C(=O)N2)O4` (centres undefined), for which the growth was -6.96% (active).

`O=S(=O)(NCCNc1nccc(-c2c(-c3cccc(F)c3)nc3sccn23)n1)c1ccc(Cl)cc1`: the growth was 95.9% (inactive).

With `O=C(Nc1ccc(Cl)cc1)N1CCN(c2ccc3nncn3n2)CC1`, the growth was -65.2% (active).

Regarding `COc1cc2c(c(OC)c1OC)CCC(c1cccc(NC(=O)c3cccc(Br)c3)c1)O2` (centres undefined), the growth was 97% (inactive).

With `O=C(/C=C/C12c3ccccc3C(c3ccccc31)C1C(=O)NC(=O)C12)c1ccc(F)cc1` (centres undefined), the growth is -19.5% (active).

Regarding `NS(=O)(=O)c1cccc(NC(=O)C(=O)C2C(=O)Nc3ccccc32)c1` (centres undefined), the growth was 159% (inactive).

As for `CN1C(=O)/C(=C/c2ccc(C(=O)Nc3ncc(Cc4ccc(F)cc4)s3)cc2)SC1=S`, the growth is 37.6% (inactive).

Take `CCCCS(=O)(=O)Oc1ccc(-c2nc(C)c(C(=O)OCC)s2)cc1C=O`: the growth was 37.7% (inactive).

In the case of `Fc1ccc(C2CC(c3cccc(Nc4ccncc4)c3)=NN2c2ccccc2)cc1` (centres undefined), the growth was -19.5% (active).

In the case of `Cc1nn(-c2ccccc2)c(Oc2ccccc2)c1/C=N/NC(=O)Cn1c(=O)sc2ccccc21`, the growth was 5.9% (active).

As for `Cc1cc(Nc2nc(-c3ccncc3)nc3ccccc23)n[nH]1`, the growth was 49.1% (inactive).

For the origin of these results see PubChem BioAssay (NCI).
